# In PubChem BioAssay:
# Records with an inconclusive call do not appear. For part of these data: Potency and affinity values are given separately. This is one part of the list. Activity calls are given as the source filed them. Unless noted, how the calls were made is not given here.
# Experiments:
# [1] = molecular target: Cell division control protein 42 homolog (Homo sapiens) (UniProt P60953); assay: activated mutant Cdc42 GTP-binding inhibitors, dose response, biochemical, multiplex bead flow cytometry, Bodipy-FL-GTP (AID 1333;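 active means fitted half-maximal concentration within the tested dose range, moderate curve steepness, a statistically real signal drop, and little compound fluorescence or tag-binding interference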)
# [2] = molecular target: Cell division control protein 42 homolog (Homo sapiens) (UniProt P60953); assay: wildtype Cdc42 GTP-binding inhibitors, dose response, biochemical, multiplex bead flow cytometry, Bodipy-FL-GTP (AID 1334;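 active means fitted half-maximal concentration within the tested range, moderate curve steepness, significant signal drop, and little compound fluorescence or bead-linkage interference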); settings: bead-based flow cytometry, Bodipy-FL-GTP binding to GST-Cdc42; at 100 µM (top of the series) unless noted
# [3] = molecular target: GTPase HRas (Homo sapiens) (UniProt P01112); assay: inhibitors of GTP binding to wildtype Ras, dose response, biochemical, multiplex bead flow cytometry (AID 1335;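 active means fitted half-maximal concentration within 10 nM to 100 µM, steepness 0.5 to 2, significant signal drop, low assay interference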); settings: bead-based flow cytometry, Bodipy-GTP binding to GST-Ras; at 100 µM (top of the series) unless noted
# [4] = system: Ras-related protein Rab-7a (dog), GTP binding; assay: Rab7 GTP binding inhibitors, potency, dose response, biochemical, wildtype, multiplex bead flow cytometry (AID 1336)
# [5] = molecular target: Ras-related C3 botulinum toxin substrate 1 (Homo sapiens) (UniProt P63000); assay: wildtype Rac1 GTP binding inhibitors, dose response, biochemical, multiplex bead flow cytometry (AID 1340;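 active means dose curve with midpoint inside tested range, moderate steepness, plateau gap beyond fit error, low compound glow and bead-link interference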); settings: GST-Rac1 beads, Bodipy-FL-GTP binding; at 100 µM (top of the series) unless noted
# [6] = molecular target: GTPase HRas (Homo sapiens) (UniProt P01112); assay: activated Ras mutant GTP binding inhibitors, dose response, biochemical, multiplex bead flow cytometry (AID 1341;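 active means dose-response curve with midpoint inside the tested range, moderate steepness, significant amplitude and little compound fluorescence or bead-attachment interference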;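 further: GST-tagged constitutively activated Ras mutant immobilized on beads and multiplexed with other GTPases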)
# [7] = yeast TOR pathway RPL19A-GFP modulators, primary screen, cell-based, S. cerevisiae, multiplex flow cytometry (AID 1862; in the data active means percent of DMSO control GFP below about 86%;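 further: lower values mimic rapamycin by blocking the RPL19A rise seen in DMSO cells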); settings: S. cerevisiae RPL19A-GFP strain, flow cytometry fluorescence, 3 h; at 10 µM; stronger effect = lower value
# [8] = modulators of MEP2-GFP levels in yeast, primary screen, S. cerevisiae, multiplex flow cytometry (AID 1867;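 active means GFP response, as percent of the DMSO control, above the screen-wide mean plus 3 SD, about 139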;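 further: median GFP channel fluorescence of barcode-gated MEP2-GFP cells measured by flow cytometry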); settings: S. cerevisiae MEP2-GFP strain, 3 h, at 10 µM, stronger effect = higher value, 100% means same as DMSO wells
# [9] = modulators of CIT2-GFP expression in yeast, primary screen, S. cerevisiae, GFP fusion, multiplex flow cytometry (AID 1870;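 active means percent response above a set limit, the screen-wide mean plus 3 SD, cut at about 130% in these data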;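 further: barcoded CIT2-GFP strain pooled with four other GFP strains with rapamycin as positive control; median GFP fluorescence per well over plate mean of DMSO wells so 100% = DMSO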); settings: 3 h, at 10 µM, stronger effect = higher value
# [10] = modulators of LAP4-GFP expression in yeast, primary screen, S. cerevisiae, multiplex flow cytometry (AID 1873;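 active means GFP signal, as percent of the solvent control, above the screen mean plus 3 SD, about 149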); settings: 3 h, at 10 µM, stronger effect = higher value
# [11] = modulators of AGP1-GFP expression in yeast TOR pathway, primary screen, cell-based, multiplex flow cytometry, S. cerevisiae (AID 1887;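 active means GFP signal above the screen-wide mean plus 3 SD, that is over about 124.5% of the solvent control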;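 further: AGP1-GFP fusion strain of S. cerevisiae within a five-strain barcoded multiplex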); settings: 3 h, at 10 µM, stronger effect = higher value
# [12] = inhibitors of CD8+ T cell-vesicle binding, pilot screen, LFA-1/ICAM-1 modulator project, MLPCN validation set, flow cytometry (AID 2523;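 active means response below a set limit, under 55% cells CD8-positive and vesicle-bound, and CD8 cells' 90th-percentile brightness under 279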;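 on vesicle binding response: mean PE anti-B7-1 fluorescence of CD8+ cells relative to row control; 100% = QL9-loaded vesicles with DMSO vehicle in the same plate row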); settings: 2C mouse CD8+ T cells, at 7 µM, stronger effect = lower value; double positive events: measured here: CD8+/vesicle+ event percentage
# [13] = molecular target: Integrin beta-1 (Homo sapiens) + Integrin alpha-4 (Homo sapiens) (UniProt P13612+P05556); assay: inhibition of HUTS-21 binding to VLA-4, pilot screen, VLA-4 allosteric modulator project, U937 cells, HUTS-21 mAb, flow cytometry, validation set (AID 2674;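 active means inhibition above 50%, about 3 SD of the validation set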;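 further: antibody binding induced by the VLA-4 ligand LDV present at three times its Kd; 0% = LDV ligand with antibody and no compound and 100% = antibody without LDV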); settings: HUTS-21 LIBS mAb binding, at 6.7 µM, stronger effect = higher value, binding induced by LDV ligand
# [14] = superoxide lowering in aged yeast cells, pilot screen, validation compound set (AID 2706;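 active means superoxide response below 65% of plate, a cut near 3 SD across the whole screen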;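 further: yeast exposed to compound for one week at 30 degrees C before staining; 100% = mean of all compound wells on the same plate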); settings: S. cerevisiae aging, superoxide DHE fluorescence; at 10 µM; stronger effect = lower value
# [15] = molecular target: Beta-adrenergic receptor kinase 1 (Homo sapiens) (UniProt P25098); assay: GRK2 binders displacing RNA aptamer, biochemical, validation, human GRK2, bead flow cytometry (AID 488806;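 active means aptamer binding inhibition above 30%, about 3 SD of noise from non-fluorescent compounds; inactive means inhibition at or below 30%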); settings: bead-bound GRK2, FAM-aptamer displacement, at 10 µM, stronger effect = higher value
# [16] = molecular target: Beta-2 adrenergic receptor (Homo sapiens) (UniProt P07550); assay: beta2AR agonists driving receptor internalization, pilot screen, cell-based, FAP fluorogen, flow cytometry, validation set (AID 504459;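 active means percent response above 42, roughly 3 SD of non-fluorescent test compounds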;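 further: agonist-driven loss of surface beta2AR via internalization measured by FAP dye flow cytometry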); settings: Am2.2-beta2AR cells, FAP surface receptor flow cytometry; at 10 µM; stronger effect = higher value
# [17] = molecular target: AP-2 complex subunit beta (Homo sapiens) (UniProt P63010); assay: inhibitors of arrestin peptide binding to AP2, pilot screen, biochemical, validation set, GST-AP2 beads, flow cytometry (AID 504541;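 active means inhibition above 54%, about 3 SD of non-fluorescent compounds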;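 further: AP2 carries R879A mutation and is captured from E. coli lysate; bead-bound FITC arrestin peptide fluorescence measuring arrestin peptide binding to AP2; 0% = DMSO wells and 100% = excess unlabeled arrestin peptide control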); settings: FITC arrestin peptide, at 10 µM, stronger effect = higher value, AP2 beta2 appendage fragment, R879A mutant
# [18] = yeast V-ATPase proton transport modulators, S. cerevisiae, pHLuorin, HTS validation (AID 504600; in the data active means response above about 15%;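 further: plate controls were DMSO for no effect and reference compound for full effect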); settings: S. cerevisiae pHLuorin cytosolic pH, at 10 µM, stronger effect = higher value
# [19] = system: anti-desmoglein-3 scFv antibody binding to human DSG3; assay: inhibitors of anti-DSG3 scFv binding to DSG3, pilot screen, biochemical, validation compound set, bead-based, flow cytometry (AID 588368;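 active means binding below the plate cutoff, the plate median minus 3 SD, with a reading above zero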;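 further: signal is the median channel fluorescence of bead-bound GFP antibody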); settings: Protein G beads, DSG3-Fc, scFv-GFP binding, at 10 µM, stronger effect = lower value
# [20] = inhibitors of fungal efflux pumps CDR1, CDR2, MDR1, pilot screen, validation compound set, multiplex, phenotypic (AID 588506;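 active means efflux inhibition above 0.42, the validation set average plus 4 SD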;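 further: Nile Red retained in cells so higher fluorescence means more efflux inhibition; 0 = negative control wells and 1 = enniatin B 25 µM full block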); settings: S. cerevisiae pump-expressing triplex, Nile Red efflux flow cytometry; at 10 µM; stronger effect = higher value; the pumps come from Candida albicans
# [21] = molecular target: ATP-binding cassette sub-family B member 6 (Homo sapiens) (UniProt Q9NP58); assay: ABCB6 transporter inhibitors, pilot screen, K562-ABCB6 cells, flow cytometry, validation set (AID 588550;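 active means inhibition above the screen-wide mean plus 3 SD, about 51%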;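 further: 0% = DMSO wells and 100% = benzethonium chloride 70 µM positive control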); settings: K562-ABCB6 porphyrin accumulation, 1 h, at 10 µM, stronger effect = higher value
# [22] = promoters of myeloid differentiation in arrested cells, primary screen, cell-based, GFP/MAC1 double positive, flow cytometry, validation set (AID 588685;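 active means differentiation response of at least 50%, scaled between solvent and reference control, from cells with both markers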;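 further: compound exposure lasts four days before antibody staining and flow analysis; 0% = DMSO wells and 100% = 5 µM fulvestrant positive control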); settings: ER-HoxA9 marrow cells, stronger effect = higher value, normalized: vehicle 0, fulvestrant 100
# [23] = molecular target: Regulator of G-protein signaling 16 (Homo sapiens) (UniProt O15492); assay: modulators of RGS–Galpha-o binding, primary screen, biochemical, multiplexed beads, flow cytometry, RGS4/7/8/16/19 (AID 1504); settings: multiplexed bead flow cytometry, measured here: RGS16 interaction, at 10 µM;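 further: fluorescently labeled Galpha-o bound to GDP with aluminium fluoride binding biotinylated RGS beads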
# [24] = molecular target: Regulator of G-protein signaling 19 (Homo sapiens) (UniProt P49795); assay: as above; settings: multiplexed bead flow cytometry, measured here: RGS19 interaction, at 10 µM
# [25] = molecular target: Regulator of G-protein signaling 7 (Homo sapiens) (UniProt P49802); assay: as above; settings: multiplexed bead flow cytometry, measured here: RGS7 interaction, at 10 µM
# [26] = molecular target: Regulator of G-protein signaling 8 (Homo sapiens) (UniProt P57771); assay: as above; settings: multiplexed bead flow cytometry, measured here: RGS8 interaction, at 10 µM
# [27] = RPL19A-GFP modulators, yeast TOR pathway, confirmation, cell-based, S. cerevisiae, flow cytometry, cherry picks, mother/daughter gates (AID 2270;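 active means GFP response below 50% of the DMSO control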); settings: S. cerevisiae RPL19A-GFP strain, 3 h, at 10 µM, stronger effect = lower value, 100 = same GFP as DMSO wells
# [28] = LAP4-GFP expression modulators in yeast, confirmation, cell-based, cherry picks, flow cytometry, mother/daughter gates (AID 2271;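 active means GFP response above 150% of the DMSO control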;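 further: ratio of sample to DMSO plate mean so 100% equals DMSO level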); settings: S. cerevisiae LAP4-GFP strain, 3 h, at 10 µM, stronger effect = higher value, 100 means same as DMSO control
# [29] = modulators of MEP2-GFP levels in yeast, confirmation, S. cerevisiae, flow cytometry GFP, cherry picks (AID 2272;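 active means GFP response above 150% of the DMSO control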;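 further: ratio of well signal to plate DMSO mean so 100% equals DMSO level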); settings: S. cerevisiae MEP2-GFP strain, 3 h, at 10 µM, stronger effect = higher value
# [30] = AGP1-GFP expression modulators, hit retest, confirmation, cell-based, flow cytometry, S. cerevisiae, cherry picks (AID 2273;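 active means GFP response above 150% of the DMSO level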;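 further: median GFP channel fluorescence over the whole cell population gate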); settings: S. cerevisiae AGP1-GFP strain, 3 h, at 10 µM
# [31] = modulators of CIT2-GFP expression in yeast, confirmation, S. cerevisiae, GFP fusion, cherry picks, mother/daughter gates (AID 2274;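 active means GFP response above 150% of the DMSO level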); settings: S. cerevisiae CIT2-GFP strain, flow cytometry, 3 h, at 10 µM, stronger effect = higher value
# [32] = compound autofluorescence in yeast s288c, dose response, artefact control for yeast TOR pathway GFP screen, s288c strain (AID 2757;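 active means fluorescence span over the dose series, or activity score, above about 33, limit read from the data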;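 further: thousands of bead-calibrated equivalent soluble fluorophore molecules from median cell fluorescence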); settings: S. cerevisiae s288c, 520 nm autofluorescence, flow cytometry, 3 h; at 33 µM; stronger effect = higher value; zero means same as solvent-only cells
# [33] = measured here: daughter cell gate
# [34] = measured here: mother cell gate
# GTPase HRas (Homo sapiens), sequence (P01112 whole entry, looked up): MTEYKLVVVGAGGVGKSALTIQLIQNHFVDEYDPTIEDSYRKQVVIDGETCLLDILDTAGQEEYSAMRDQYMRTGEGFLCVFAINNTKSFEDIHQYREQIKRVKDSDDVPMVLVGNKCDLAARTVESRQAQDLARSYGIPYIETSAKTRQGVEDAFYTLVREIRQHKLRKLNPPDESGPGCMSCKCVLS
# Cell division control protein 42 homolog (Homo sapiens), sequence (P60953 whole entry, looked up): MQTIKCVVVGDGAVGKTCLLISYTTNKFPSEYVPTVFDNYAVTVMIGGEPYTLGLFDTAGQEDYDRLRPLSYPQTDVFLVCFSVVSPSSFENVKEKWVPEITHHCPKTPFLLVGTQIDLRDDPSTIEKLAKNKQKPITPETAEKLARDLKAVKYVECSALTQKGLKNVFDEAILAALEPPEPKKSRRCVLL
# Beta-2 adrenergic receptor (Homo sapiens), sequence (P07550 whole entry, looked up): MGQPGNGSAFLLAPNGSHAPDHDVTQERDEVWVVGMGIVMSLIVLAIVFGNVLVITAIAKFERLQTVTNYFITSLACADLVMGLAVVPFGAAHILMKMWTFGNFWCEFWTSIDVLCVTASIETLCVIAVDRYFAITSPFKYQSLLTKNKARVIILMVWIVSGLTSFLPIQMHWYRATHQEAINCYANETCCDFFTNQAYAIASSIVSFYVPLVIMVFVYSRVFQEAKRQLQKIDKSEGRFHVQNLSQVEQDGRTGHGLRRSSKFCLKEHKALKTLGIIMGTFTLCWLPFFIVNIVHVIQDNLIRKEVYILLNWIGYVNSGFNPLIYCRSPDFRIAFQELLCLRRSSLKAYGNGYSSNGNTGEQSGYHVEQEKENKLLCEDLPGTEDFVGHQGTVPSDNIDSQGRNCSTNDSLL
# AP-2 complex subunit beta (Homo sapiens), sequence (P63010 whole entry, looked up, the tested form may be a part, one chain of several): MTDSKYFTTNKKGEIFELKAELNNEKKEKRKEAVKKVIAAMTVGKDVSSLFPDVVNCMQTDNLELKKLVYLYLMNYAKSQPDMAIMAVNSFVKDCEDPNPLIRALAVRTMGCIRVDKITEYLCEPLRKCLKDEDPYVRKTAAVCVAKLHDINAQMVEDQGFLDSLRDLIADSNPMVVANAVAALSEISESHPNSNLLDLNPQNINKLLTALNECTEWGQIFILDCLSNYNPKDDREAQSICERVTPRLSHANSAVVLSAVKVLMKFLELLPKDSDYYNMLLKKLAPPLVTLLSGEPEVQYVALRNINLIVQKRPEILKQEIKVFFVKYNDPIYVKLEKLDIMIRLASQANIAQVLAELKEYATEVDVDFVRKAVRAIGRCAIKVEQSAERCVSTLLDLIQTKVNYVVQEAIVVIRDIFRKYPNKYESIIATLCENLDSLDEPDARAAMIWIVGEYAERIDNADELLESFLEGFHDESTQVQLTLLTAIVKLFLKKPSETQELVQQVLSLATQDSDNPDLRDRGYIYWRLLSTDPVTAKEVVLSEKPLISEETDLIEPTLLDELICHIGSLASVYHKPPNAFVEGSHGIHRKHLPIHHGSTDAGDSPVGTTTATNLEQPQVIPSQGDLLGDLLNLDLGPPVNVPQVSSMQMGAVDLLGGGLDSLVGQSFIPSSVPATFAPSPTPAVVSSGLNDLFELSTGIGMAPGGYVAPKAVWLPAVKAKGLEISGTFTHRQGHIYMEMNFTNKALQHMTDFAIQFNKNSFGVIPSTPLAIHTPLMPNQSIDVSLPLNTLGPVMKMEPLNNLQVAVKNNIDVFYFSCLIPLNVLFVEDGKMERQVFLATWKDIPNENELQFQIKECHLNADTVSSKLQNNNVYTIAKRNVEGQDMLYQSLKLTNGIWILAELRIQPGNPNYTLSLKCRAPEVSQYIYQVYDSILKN
# Integrin beta-1 (Homo sapiens) + Integrin alpha-4 (Homo sapiens), sequence (P05556 whole entry, looked up): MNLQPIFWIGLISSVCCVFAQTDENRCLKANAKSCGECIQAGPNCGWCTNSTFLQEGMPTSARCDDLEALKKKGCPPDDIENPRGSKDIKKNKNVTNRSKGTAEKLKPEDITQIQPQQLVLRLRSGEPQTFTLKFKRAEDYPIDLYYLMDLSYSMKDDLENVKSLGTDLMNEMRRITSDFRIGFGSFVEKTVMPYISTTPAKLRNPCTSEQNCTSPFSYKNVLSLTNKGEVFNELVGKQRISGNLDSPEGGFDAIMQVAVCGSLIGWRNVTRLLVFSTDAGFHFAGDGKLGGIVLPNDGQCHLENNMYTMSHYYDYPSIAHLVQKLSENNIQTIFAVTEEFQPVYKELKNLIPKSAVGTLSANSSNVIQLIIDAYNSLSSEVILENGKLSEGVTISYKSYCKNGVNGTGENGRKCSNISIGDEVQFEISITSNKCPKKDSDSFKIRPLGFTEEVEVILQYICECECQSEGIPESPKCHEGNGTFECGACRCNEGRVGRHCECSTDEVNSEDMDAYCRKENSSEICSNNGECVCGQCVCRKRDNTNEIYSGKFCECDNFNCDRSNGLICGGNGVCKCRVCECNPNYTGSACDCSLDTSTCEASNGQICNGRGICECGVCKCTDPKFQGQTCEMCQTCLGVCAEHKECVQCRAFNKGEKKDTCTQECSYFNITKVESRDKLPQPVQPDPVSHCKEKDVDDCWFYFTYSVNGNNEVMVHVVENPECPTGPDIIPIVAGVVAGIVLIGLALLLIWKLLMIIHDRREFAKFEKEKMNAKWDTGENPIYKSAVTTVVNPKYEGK
# Integrin beta-1 (Homo sapiens) + Integrin alpha-4 (Homo sapiens), sequence (P13612 whole entry, looked up): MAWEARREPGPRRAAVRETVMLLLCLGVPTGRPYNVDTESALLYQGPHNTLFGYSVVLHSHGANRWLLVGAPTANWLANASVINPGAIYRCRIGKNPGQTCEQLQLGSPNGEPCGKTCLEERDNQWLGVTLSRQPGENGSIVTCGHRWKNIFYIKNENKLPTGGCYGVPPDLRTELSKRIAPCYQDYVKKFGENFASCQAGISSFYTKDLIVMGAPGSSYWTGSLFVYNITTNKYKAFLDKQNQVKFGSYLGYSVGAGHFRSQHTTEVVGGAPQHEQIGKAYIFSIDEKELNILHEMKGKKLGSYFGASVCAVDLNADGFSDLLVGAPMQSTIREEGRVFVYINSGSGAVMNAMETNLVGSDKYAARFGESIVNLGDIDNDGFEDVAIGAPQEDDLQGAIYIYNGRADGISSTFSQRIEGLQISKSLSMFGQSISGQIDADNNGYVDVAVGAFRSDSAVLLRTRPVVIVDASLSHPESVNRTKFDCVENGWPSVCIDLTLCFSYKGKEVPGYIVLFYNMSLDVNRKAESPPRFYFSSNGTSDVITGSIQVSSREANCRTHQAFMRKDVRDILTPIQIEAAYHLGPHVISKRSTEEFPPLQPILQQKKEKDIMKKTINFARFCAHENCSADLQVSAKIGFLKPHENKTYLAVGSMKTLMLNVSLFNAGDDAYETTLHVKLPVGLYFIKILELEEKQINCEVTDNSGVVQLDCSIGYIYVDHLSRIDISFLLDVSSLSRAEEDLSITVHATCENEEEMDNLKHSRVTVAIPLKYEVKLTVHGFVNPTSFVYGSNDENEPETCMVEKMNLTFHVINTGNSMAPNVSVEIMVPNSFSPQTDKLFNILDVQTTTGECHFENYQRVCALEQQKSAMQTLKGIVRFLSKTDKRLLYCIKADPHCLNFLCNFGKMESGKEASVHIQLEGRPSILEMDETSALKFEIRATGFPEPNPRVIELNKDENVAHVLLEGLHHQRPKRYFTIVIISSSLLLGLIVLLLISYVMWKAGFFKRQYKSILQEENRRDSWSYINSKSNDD
# ATP-binding cassette sub-family B member 6 (Homo sapiens), sequence (Q9NP58 whole entry, looked up): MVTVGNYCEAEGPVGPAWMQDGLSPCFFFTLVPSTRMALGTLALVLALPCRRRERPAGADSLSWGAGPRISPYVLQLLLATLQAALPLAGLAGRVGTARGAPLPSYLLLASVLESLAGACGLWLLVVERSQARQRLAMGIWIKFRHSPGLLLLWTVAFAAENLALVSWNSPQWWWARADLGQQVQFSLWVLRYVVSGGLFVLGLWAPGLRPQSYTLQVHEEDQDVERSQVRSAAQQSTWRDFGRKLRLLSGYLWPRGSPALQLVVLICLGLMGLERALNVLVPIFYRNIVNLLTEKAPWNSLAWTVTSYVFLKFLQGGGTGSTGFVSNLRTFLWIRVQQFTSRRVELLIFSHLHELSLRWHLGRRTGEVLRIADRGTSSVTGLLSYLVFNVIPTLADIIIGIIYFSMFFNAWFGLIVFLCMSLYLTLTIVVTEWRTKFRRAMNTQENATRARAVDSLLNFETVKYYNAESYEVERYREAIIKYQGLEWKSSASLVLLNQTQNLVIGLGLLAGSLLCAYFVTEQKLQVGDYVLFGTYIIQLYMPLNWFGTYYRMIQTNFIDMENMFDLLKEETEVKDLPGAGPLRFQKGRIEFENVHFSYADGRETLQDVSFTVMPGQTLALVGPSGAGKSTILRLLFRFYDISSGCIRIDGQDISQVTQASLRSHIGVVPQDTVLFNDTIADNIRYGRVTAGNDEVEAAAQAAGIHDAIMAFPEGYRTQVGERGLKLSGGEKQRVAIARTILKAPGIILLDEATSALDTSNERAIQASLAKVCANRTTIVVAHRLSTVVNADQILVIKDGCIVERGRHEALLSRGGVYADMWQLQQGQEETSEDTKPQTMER
compound,measurement,setting,value
COC(=O)C1=NN(C(=O)c2cccc(Br)c2)C(O)(c2ccc(Cl)cc2)C1 (stereo not given),outcome,[1],inactive
same,"fluorescence, percent of control (lower = inhibition)",[2],31.2%
same,"GTP binding, percent of control",[3],79.1%
same,outcome,[4],inactive
same,"GTP binding signal, raw median fluorescence (lower = inhibition) (MCF (arbitrary fluorescence units))",[5],240
same,outcome,[6],inactive
same,percent of DMSO control GFP,[7],100% (inactive)
same,GFP response vs DMSO,[8],95.1% (inactive)
same,percent response of DMSO control,[9],97.8% (inactive)
same,GFP response vs DMSO,[10],114% (inactive)
same,"GFP response, % of DMSO",[11],89.9% (inactive)
same,double positive events,[12],63.4%
same,vesicle binding response,[12],223% (inactive)
same,inhibition,[13],-83.5% (inactive)
same,superoxide response (% of plate),[14],93.4% (inactive)
same,aptamer binding inhibition,[15],3% (inactive)
same,response,[16],-15.6% (inactive)
same,inhibition,[17],-11.3% (inactive)
same,response,[18],-0.27% (inactive)
same,binding (% of control),[19],109% (inactive)
same,efflux inhibition (fraction of control),[20],-0.1 (inactive)
same,inhibition,[21],-2% (inactive)
same,differentiation response,[22],11% (inactive)
CN(c1ccccc1)c1ccc(/C=c2\s/c(=C(/C#N)C(=O)C(C)(C)C)n(Cc3ccco3)c2=O)cc1,outcome,[1],inactive
same,"fluorescence, percent of control (lower = inhibition)",[2],160%
same,"GTP binding, percent of control",[3],157%
same,outcome,[4],inactive
same,"GTP binding signal, raw median fluorescence (lower = inhibition) (MCF (arbitrary fluorescence units))",[5],180
same,outcome,[6],inactive
same,RGS16–Galpha-o binding response,[23],551%
same,RGS19–Galpha-o binding response,[24],4650%
same,RGS7–Galpha-o binding response,[25],421%
same,RGS8–Galpha-o binding response,[26],134%
same,GFP response vs DMSO,[27],118% (inactive)
same,GFP response vs DMSO,[27]; [33],118%
same,GFP response vs DMSO,[27]; [34],116%
same,GFP response relative to DMSO,[28],235% (active)
same,GFP response relative to DMSO,[28]; measured here: daughter cell gate response,240%
same,GFP response relative to DMSO,[28]; measured here: mother cell gate response,231%
same,GFP response vs DMSO,[29],309% (active)
same,"GFP response, % of DMSO",[30],126% (inactive)
same,"GFP response, % of DMSO",[31],231% (active)
same,"GFP response, % of DMSO",[31]; [33],229%
same,"GFP response, % of DMSO",[31]; [34],230%
same,fluorescence change (kMESF span),[32],19.9 (inactive)
